# Test results reported in PubChem BioAssay (NCATS).
# “And” between values parts separate entries of the source, which are not always exact repeats. Identical values can stand only once. Inconclusive results are not listed. Where a call stands in place of a potency, no number is given. The source made the active and inactive calls. Calls come from the whole dose curve; as a rule, active = well fitted curve in the direction sought with a large enough effect; inconclusive = small, poorly fitted or top-dose-only effect, or another doubt; inactive = no such curve, though single readings can be large; an effect the other way counts as inactive or inconclusive.
# Legend:
# [1] = qHTS of pediatric cancer cell lines to identify multiple opportunities for drug repurposing: Primary screen for SJ-GBM2 cells (AID 1347091); note: potency is the fitted concentration of half-maximal effect
# Outline: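 Cell viability, CellTiter-Glo luminescence; 500-1,000 cells/well, 8- or 11-point titration, 48 h compound exposure at 37 degrees C, 5% CO2. Controls: DMSO neutral, bortezomib 2.3 µM final as positive.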
# [2] = qHTS of pediatric cancer cell lines to identify multiple opportunities for drug repurposing: Primary screen for A673 cells (AID 1347092); note: nearly all actives have a fitted effect of over 45% in size; note: potency is the fitted concentration of half-maximal effect
# Outline: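 Cell viability of A673 measured by CellTiter-Glo ATP luminescence after 48 hours compound exposure. Dilution series spanned 0.78 nM to 46 µM (MIPE, 11-point) or 0.59 nM to 46 µM (NPC, 8-point); bortezomib 2.3 uM positive control.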
# [3] = qHTS of pediatric cancer cell lines to identify multiple opportunities for drug repurposing: Primary screen for SK-N-MC cells (AID 1347093); note: potency is the fitted concentration of half-maximal effect
# Outline: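 Metabolically active cells were quantified by ATP-dependent luminescence (CellTiter-Glo, 15 min at room temperature) following 48 h treatment. Cells had been plated at 500-1,000 per well and settled for 5 h beforehand.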
# [4] = qHTS of pediatric cancer cell lines to identify multiple opportunities for drug repurposing: Primary screen for BT-37 cells (AID 1347094); note: potency is the fitted concentration of half-maximal effect
# Outline: (§1)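 ATP-based luminescence (CellTiter-Glo) quantifies viability after a 48-hour exposure. Compounds are dosed across 8 or 11 final concentrations; DMSO and 2.3 µM bortezomib serve as controls.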
# [5] = qHTS of pediatric cancer cell lines to identify multiple opportunities for drug repurposing: Primary screen for NB-EBc1 cells (AID 1347095); note: potency is the fitted concentration of half-maximal effect
# Outline: as §1
# [6] = qHTS of pediatric cancer cell lines to identify multiple opportunities for drug repurposing: Primary screen for U-2 OS cells (AID 1347096); note: nearly all actives have a fitted effect of over 50% in size
# Outline: (§2)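 Cells (500-1,000/well) rested 5 h, then received compounds for 48 h; metabolically active cells were measured by CellTiter-Glo luminescence. Final concentrations spanned up to 46 µM (MIPE, 11-point) or 0.59 nM-46 µM (NPC, 8-point) in primary screens, 11-point in follow-ups.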
# [7] = qHTS of pediatric cancer cell lines to identify multiple opportunities for drug repurposing: Primary screen for NB1643 cells (AID 1347099); note: nearly all actives have a fitted effect of over 50% in size; note: potency is the fitted concentration of half-maximal effect
# Outline: as §1
# [8] = qHTS of pediatric cancer cell lines to identify multiple opportunities for drug repurposing: Primary screen for LAN-5 cells (AID 1347100); note: potency is the fitted concentration of half-maximal effect
# Outline: as §2
# [9] = qHTS of pediatric cancer cell lines to identify multiple opportunities for drug repurposing: Primary screen for BT-12 cells (AID 1347101); note: nearly all actives have a fitted effect of over 25% in size; note: potency is the fitted concentration of half-maximal effect
# Outline: as §2
# [10] = qHTS of pediatric cancer cell lines to identify multiple opportunities for drug repurposing: Primary screen for Rh18 cells (AID 1347102); note: nearly all actives have a fitted effect of over 65% in size; note: potency is the fitted concentration of half-maximal effect
# Outline: as §2
# [11] = qHTS of pediatric cancer cell lines to identify multiple opportunities for drug repurposing: Primary screen for OHS-50 cells (AID 1347103); note: nearly all actives have a fitted effect of over 40% in size; note: potency is the fitted concentration of half-maximal effect
# Outline: as §2
# [12] = qHTS of pediatric cancer cell lines to identify multiple opportunities for drug repurposing: Primary screen for control Hh wild type fibroblast cells (AID 1347106); note: nearly all actives have a fitted effect of over 55% in size; note: potency is the fitted concentration of half-maximal effect
# Outline: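 Cells (500-1,000/well) in growth media were settled 5 h at 37 degrees C, then given compounds for 48 h. Viability was read as CellTiter-Glo luminescence. Primary runs used MIPE at 11 points (0.78 nM-46 µM) and NPC at 8 points (0.59 nM-46 µM); follow-ups used 11 points.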
# [13] = qHTS of pediatric cancer cell lines to identify multiple opportunities for drug repurposing: Primary screen for Saos-2 cells (AID 1347097); note: nearly all actives have a fitted effect of over 40% in size; note: potency is the fitted concentration of half-maximal effect
# Outline: as §1
# [14] = qHTS of pediatric cancer cell lines to identify multiple opportunities for drug repurposing: Primary screen for SK-N-SH cells (AID 1347098); note: nearly all actives have a fitted effect of over 65% in size; note: potency is the fitted concentration of half-maximal effect
# Outline: as §2
# [15] = qHTS of pediatric cancer cell lines to identify multiple opportunities for drug repurposing: Primary screen for RD cells (AID 1347104); note: nearly all actives have a fitted effect of over 55% in size; note: potency is the fitted concentration of half-maximal effect
# Outline: as §1
# [16] = qHTS of pediatric cancer cell lines to identify multiple opportunities for drug repurposing: Primary screen for MG 63 (6-TG R) cells (AID 1347105); note: nearly all actives have a fitted effect of over 50% in size; note: potency is the fitted concentration of half-maximal effect
# Outline: as §1
# [17] = qHTS of pediatric cancer cell lines to identify multiple opportunities for drug repurposing: Primary screen for Rh30 cells (AID 1347107); note: series mostly up to about 46 µM; nearly all actives have a fitted effect of over 75% in size
# Outline: as §2
# [18] = qHTS of pediatric cancer cell lines to identify multiple opportunities for drug repurposing: Primary screen for Rh41 cells (AID 1347108);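 note: series mostly up to about 46 µM; luminescence drop marks cytotoxic hits; nearly all actives have a fitted effect of over 70% in size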
# Outline: as §1
# [19] = qHTS of pediatric cancer cell lines to identify multiple opportunities for drug repurposing: Confirmatory screen for A673 cells (AID 1347110);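 note: cells exposed to compound for 48 h before the viability read; nearly all actives have a fitted effect of over 65% in size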
# Outline: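 Viability was read as ATP luminescence (CellTiter-Glo) after 48 h of compound exposure at 37 C in A673 cells seeded at 500-1,000/well. Titrations reached 46 uM final, with 11 points in the confirmatory screen. Concentration-response curves were fitted directly.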
# [20] = qHTS of pediatric cancer cell lines to identify multiple opportunities for drug repurposing: Confirmatory screen for NB1643 cells (AID 1347109); note: nearly all actives have a fitted effect of over 45% in size
# Outline: as §2
Compound,Potency [1],Potency [2],Potency [3],Potency [4],Potency [5],Potency [6],Potency [7],Potency [8],Potency [9],Potency [10],Potency [11],Potency [12],Potency [13],Potency [14],Potency [15],Potency [16],Potency [17],Potency [18],Potency [19],Potency [20]
CN(C(=O)c1ccc(F)cc1C(F)(F)F)C1CCN(c2nnc(-c3ccnn3C)c3ccccc23)CC1,inactive,11.8 µM (active),0.332 µM (active),inactive,inactive,inactive,4.18 µM (active),inactive,21.7 µM (active),inactive,24.3 µM (active),inactive,,,,,,,,
NC(=O)c1ccc(I)c([N+](=O)[O-])c1,inactive,18.7 µM (active),3.72 µM (active),inactive,inactive,inactive,inactive,inactive,inactive,inactive,inactive,,inactive,inactive,inactive,inactive,inactive,,,
O=C(O)COCCN1CCN(C(c2ccccc2)c2ccc(Cl)cc2)CC1 (centres undefined),inactive,inactive,inactive,inactive,inactive,inactive,inactive,inactive,inactive,inactive,inactive,inactive,inactive,inactive,inactive,inactive,inactive,inactive,,
COc1ccc(-c2oc3cc(OC)ccc3c2C(=O)c2ccc(C#N)cc2)cc1,1.18 µM (active),0.0935 µM (active),4.18 µM (active),0.685 µM (active),7.43 µM (active),inactive,,0.833 µM (active),1.09 µM (active),inactive,0.968 µM (active),inactive,,24.1 µM (active),,,inactive,,inactive,
CC(C[N+](C)(C)C)OC(N)=O (centres undefined),inactive,inactive,inactive,inactive,inactive,inactive,inactive,inactive,inactive,inactive,inactive,inactive,inactive,inactive,inactive,inactive,inactive,inactive,,
O=C1[C@H](Cc2ccc(O)cc2)N2C(=O)CCN(C(=O)NCc3ccccc3)[C@H]2CN1Cc1cccc2ccccc12,10.5 µM (active),11.8 µM (active),1.18 µM (active),4.85 µM (active),14.8 µM (active),inactive,2.96 µM (active),10.5 µM (active),,,4.85 µM (active),,,,10.5 µM (active),3.72 µM (active),,,,
Cc1csc(NC(=O)c2sc3nc4c(c(C(F)(F)F)c3c2N)CCC4)n1,inactive,1.18 µM (active),inactive,8.63 µM (active),inactive,inactive,,inactive,inactive,inactive,,2.64 µM (active),inactive,,,inactive,,,,
O=C(O)CCc1ccc(NCc2cccc(Oc3ccccc3)c2)cc1,inactive,inactive,inactive,inactive,inactive,inactive,inactive,inactive,inactive,inactive,inactive,inactive,inactive,inactive,inactive,inactive,inactive,inactive,,
NCCc1ccc(O)c(O)c1,inactive,23.5 µM (active) and 10.6 µM (active),18.7 µM (active) and 7.5 µM (active),inactive,inactive,inactive,inactive,inactive,inactive,inactive,inactive,inactive,inactive,inactive,inactive,inactive,inactive,inactive,,
O=c1[nH]c(-c2ccc(C(F)(F)F)cc2)nc2c1CSCC2,inactive,14.8 µM (active),13.2 µM (active),,,inactive,,inactive,,inactive,,inactive,,,,,,,,
COc1cc(Nc2ncc3c(n2)-c2ccc(Cl)cc2C(c2c(F)cccc2OC)=NC3)ccc1C(=O)O,0.0209 µM (active),inactive,0.0743 µM (active),inactive,0.0332 µM (active),,13.2 µM (active),0.0093 µM (active),,20.9 µM (active),,inactive,4.69 µM (active),8.57 µM (active),,5.9 µM (active),,,,
CS(=O)(=O)Oc1ccc2c(NC(N)=O)c(C(=O)c3ccc(Cl)cc3Cl)oc2c1,3.32 µM (active),2.35 µM (active),1.48 µM (active),3.43 µM (active),4.18 µM (active),,3.72 µM (active),2.09 µM (active),,2.35 µM (active),1.53 µM (active),,,15.2 µM (active),13.2 µM (active),18.7 µM (active),inactive,,,
O=C1CCCC2=C1C(c1[nH]ncc1Cl)N=C(Nc1nc3ccccc3o1)N2 (centres undefined),inactive,inactive,,inactive,inactive,inactive,,inactive,,inactive,,inactive,,,,inactive,inactive,,,
O=c1[nH]cnc2[nH]ncc12,inactive,inactive,,inactive,inactive,inactive,inactive,inactive,inactive,inactive,21.7 µM (active),inactive,inactive,inactive,inactive,inactive,inactive,inactive,,
Nc1nc2c(ncn2COCCO)c(=O)[nH]1,inactive,inactive,,inactive,inactive,inactive,inactive,inactive,inactive,inactive,inactive,inactive,inactive,inactive,inactive,inactive,inactive,inactive,,inactive
